# PubChem BioAssay (NCI)
# Compounds without any hit were thinned out: in the full panel of roughly 79,000, 15% have a hit. Unmarked numbers belong to inactive results. The source made the active and inactive calls. No stated cut-off is given here; in the data, active means growth inhibition above about 70%; inactive means the rest.
# Columns and labels:
# [1] = NCI Yeast Anticancer Drug Screen. Data for the rad52 strain (AID 147);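 further: 0% = growth of vehicle-treated control cultures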; conditions: S. cerevisiae rad52 mutant growth inhibition, hits give high values
# Procedure, shortened: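 Compounds are applied to a genetically defined yeast strain lacking normal DNA damage repair, and inhibition of growth is expressed relative to cultures given vehicle only.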
# [2] = NCI Yeast Anticancer Drug Screen. Data for the wt1 strain (AID 149);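 further: 0% = growth of vehicle-treated wt1 cultures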; conditions: S. cerevisiae wt1 strain (SPY 50644) growth inhibition, hits give high values
# Procedure, shortened: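 wt1 strain grown with compound or vehicle; inhibition taken from the growth difference.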
# [3] = NCI Yeast Anticancer Drug Screen. Data for the rad50EPP+ strain (AID 151);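 further: 0% = growth of vehicle-treated control cultures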; conditions: S. cerevisiae rad50 mutant strain, hits give high values
# Procedure, shortened: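 Compounds were applied to the rad50EPP+ yeast strain, which bears a defined DNA repair alteration, and growth inhibition was determined relative to vehicle-treated cultures.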
# [4] = NCI Yeast Anticancer Drug Screen. Data for the rad50 strain (AID 155);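 further: 0% = growth of vehicle-only cultures of the same strain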; conditions: S. cerevisiae rad50 strain growth inhibition, hits give high values
# Procedure, shortened: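 DNA repair mutant yeast, compound exposure, growth read-out; inhibition is taken relative to vehicle.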
# [5] = NCI Yeast Anticancer Drug Screen. Data for the mec2-1 strain (AID 157); conditions: S. cerevisiae mec2-1 strain, hits give high values
# Procedure, shortened: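 Strain: mec2-1 (DNA repair/cell cycle alteration). Compound exposure, then growth measured; inhibition expressed relative to vehicle.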
# [6] = NCI Yeast Anticancer Drug Screen. Data for the rad14 strain (AID 159);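 further: 0% = growth of vehicle-treated control cultures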; conditions: S. cerevisiae rad14 strain growth inhibition, hits give high values
# Procedure, shortened: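 DNA repair-defective yeast, compound-exposed; % growth inhibition derived by comparison with vehicle-treated controls.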
# [7] = NCI Yeast Anticancer Drug Screen. Data for the sgs1 mgt1 strain (AID 161);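 further: 0% = growth of cultures given vehicle only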; conditions: S. cerevisiae sgs1 mgt1 strain, hits give high values
# Procedure, shortened: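 Inhibition of yeast growth, normalised to vehicle-treated controls, is reported for a strain bearing genetic alterations in DNA damage repair.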
# [8] = NCI Yeast Anticancer Drug Screen. Data for the CLN2oe strain (AID 163);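 further: 0% = growth of vehicle-only control cultures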; conditions: S. cerevisiae CLN2oe strain, hits give high values
# Procedure, shortened: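 Growth of a genetically modified yeast strain is measured after compound exposure and compared with cultures given vehicle alone.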
# [9] = NCI Yeast Anticancer Drug Screen. Data for the cln2 rad14 strain (AID 165);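 further: 0% = growth equal to vehicle treated cultures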; conditions: S. cerevisiae cln2 rad14 strain, hits give high values
# Procedure, shortened: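 Compounds are applied to the cln2 rad14 yeast strain, and growth is then compared with that of vehicle-treated cultures to give inhibition.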
# [10] = NCI Yeast Anticancer Drug Screen. Data for the bub3 strain (AID 167); conditions: S. cerevisiae bub3 mutant strain, hits give high values
# Procedure, shortened: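 In this screen, a yeast mutant lacking normal mitotic checkpoint function is challenged with compound. Relative growth versus vehicle gives the inhibition value.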
# [11] = NCI Yeast Anticancer Drug Screen. Data for the wt2 strain (AID 169);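 further: 0% = growth of vehicle-treated yeast cultures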; conditions: S. cerevisiae wt2 strain growth inhibition, hits give high values
# Procedure, shortened: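 This strain belongs to a panel of yeast strains with defined genetic alterations in DNA damage repair or cell cycle control. Compounds are applied, and growth inhibition is measured against vehicle-treated cultures.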
# [12] = NCI Yeast Anticancer Drug Screen. Data for the mlh1 strain (AID 171);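 further: 0% = growth of vehicle-treated control cultures of the same strain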; conditions: S. cerevisiae mlh1 strain growth inhibition, hits give high values
# Procedure, shortened: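 Growth of the mutant yeast strain after compound exposure, expressed as inhibition relative to vehicle-only controls.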
# [13] = NCI Yeast Anticancer Drug Screen. Data for the sgs1 strain (AID 173);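 further: 0% = growth of vehicle-only control cultures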; conditions: S. cerevisiae sgs1 mutant, hits give high values
# Procedure, shortened: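 Growth of a yeast strain bearing a defined genetic alteration is measured after compound treatment. Inhibition is expressed relative to vehicle-only controls.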
# [14] = NCI Yeast Anticancer Drug Screen. Data for the mlh1 rad18 strain (AID 175); conditions: S. cerevisiae mlh1 rad18 strain growth inhibition, hits give high values
# Procedure, shortened: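 Read-out is yeast growth inhibition, calculated against vehicle-only controls. The compound was applied to a strain engineered with DNA damage repair alterations.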
# [15] = NCI Yeast Anticancer Drug Screen. Data for the mgt1 strain (AID 153); conditions: S. cerevisiae mgt1 mutant growth inhibition, hits give high values
# Procedure, shortened: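 Strain: mgt1 yeast, one of a set carrying defined DNA damage repair or cell cycle control alterations. Compound-treated growth compared with vehicle.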
# [16] = NCI Yeast Anticancer Drug Screen. Data for the rad18 strain (AID 177); conditions: S. cerevisiae rad18 mutant growth inhibition, hits give high values
# Procedure, shortened: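 Growth of the mutant yeast strain after compound exposure, normalised to vehicle-only cultures.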
# [17] = at 5.0 µM (retest, dose inferred, filed as 0.5)
# [18] = at 50.0 µM (retest, dose inferred, filed as 5.0)
smiles,measurement,setting,value
CC1=NN(c2cccc(Cl)c2)C(=O)C1,growth inhibition,[1]; at 1.2 µM,-33%
same,growth inhibition,[1]; at 3.7 µM,-33%
same,growth inhibition,[1]; at 11.0 µM,-22%
same,growth inhibition,[1]; at 33.0 µM,-16%
same,growth inhibition,[1]; at 100.0 µM,14%
same,growth inhibition,[2]; at 1.2 µM,-13%
same,growth inhibition,[2]; at 3.7 µM,-36%
same,growth inhibition,[2]; at 11.0 µM,-22%
same,growth inhibition,[2]; at 33.0 µM,-2%
same,growth inhibition,[2]; at 100.0 µM,28%
same,growth inhibition,[3]; at 1.2 µM,-65%
same,growth inhibition,[3]; at 3.7 µM,-50%
same,growth inhibition,[3]; at 11.0 µM,-38%
same,growth inhibition,[3]; at 33.0 µM,-27%
same,growth inhibition,[3]; at 100.0 µM,-26%
same,growth inhibition,[4]; at 1.2 µM,-47%
same,growth inhibition,[4]; at 3.7 µM,-54%
same,growth inhibition,[4]; [17],81% (active)
same,growth inhibition,[4]; at 11.0 µM,-61%
same,growth inhibition,[4]; at 33.0 µM,-44%
same,growth inhibition,[4]; [18],99% (active)
same,growth inhibition,[4]; at 50.0 µM,43.4%
same,growth inhibition,[4]; at 100.0 µM,28%
same,growth inhibition,[5]; at 1.2 µM,-35%
same,growth inhibition,[5]; at 3.7 µM,-27%
same,growth inhibition,[5]; [17],74% (active)
same,growth inhibition,[5]; at 11.0 µM,-5%
same,growth inhibition,[5]; at 33.0 µM,8%
same,growth inhibition,[5]; [18],100% (active)
same,growth inhibition,[5]; at 50.0 µM,56.1%
same,growth inhibition,[5]; at 100.0 µM,32%
same,growth inhibition,[6]; at 1.2 µM,-4%
same,growth inhibition,[6]; at 3.7 µM,-21%
same,growth inhibition,[6]; at 11.0 µM,-22%
same,growth inhibition,[6]; at 33.0 µM,3%
same,growth inhibition,[6]; at 100.0 µM,36%
same,growth inhibition,[7]; [17],-12%
same,growth inhibition,[7]; [18],56%
same,growth inhibition,[7]; at 50.0 µM,55.9%
same,growth inhibition,[8]; at 1.2 µM,-26%
same,growth inhibition,[8]; at 3.7 µM,-4%
same,growth inhibition,[8]; at 11.0 µM,-1%
same,growth inhibition,[8]; at 33.0 µM,-15%
same,growth inhibition,[8]; at 100.0 µM,20%
same,growth inhibition,[9]; [17],39%
same,growth inhibition,[9]; [18],62%
same,growth inhibition,[9]; at 50.0 µM,27.2%
same,growth inhibition,[10]; at 1.2 µM,-42%
same,growth inhibition,[10]; at 3.7 µM,-33%
same,growth inhibition,[10]; [17],27%
same,growth inhibition,[10]; at 11.0 µM,-32%
same,growth inhibition,[10]; at 33.0 µM,-36%
same,growth inhibition,[10]; [18],33%
same,growth inhibition,[10]; at 50.0 µM,57.1%
same,growth inhibition,[10]; at 100.0 µM,29%
same,growth inhibition,[11]; at 1.2 µM,-31%
same,growth inhibition,[11]; at 3.7 µM,-28%
same,growth inhibition,[11]; at 11.0 µM,-15%
same,growth inhibition,[11]; at 33.0 µM,8%
same,growth inhibition,[11]; at 100.0 µM,51%
same,growth inhibition,[12]; at 1.2 µM,-13%
same,growth inhibition,[12]; at 3.7 µM,-20%
same,growth inhibition,[12]; at 11.0 µM,-16%
same,growth inhibition,[12]; at 33.0 µM,2%
same,growth inhibition,[12]; at 100.0 µM,56%
same,growth inhibition,[13]; at 1.2 µM,-27%
same,growth inhibition,[13]; at 3.7 µM,-22%
same,growth inhibition,[13]; at 11.0 µM,-11%
same,growth inhibition,[13]; at 33.0 µM,4%
same,growth inhibition,[13]; at 100.0 µM,50%
same,growth inhibition,[14]; [17],73% (active)
same,growth inhibition,[14]; [18],100% (active)
same,growth inhibition,[14]; at 50.0 µM,44%
Cc1ccc(S(=O)(=O)Oc2cc(Cl)c(Cl)cc2Cl)cc1,growth inhibition,[1]; at 1.2 µM,-1%
same,growth inhibition,[1]; at 3.7 µM,4%
same,growth inhibition,[1]; at 11.0 µM,9%
same,growth inhibition,[1]; at 33.0 µM,-5%
same,growth inhibition,[1]; at 100.0 µM,17%
same,growth inhibition,[2]; at 1.2 µM,-2%
same,growth inhibition,[2]; at 3.7 µM,-4%
same,growth inhibition,[2]; at 11.0 µM,-7%
same,growth inhibition,[2]; at 33.0 µM,-9%
same,growth inhibition,[2]; at 100.0 µM,-12%
same,growth inhibition,[3]; at 1.2 µM,-1%
same,growth inhibition,[3]; at 3.7 µM,9%
same,growth inhibition,[3]; at 11.0 µM,27%
same,growth inhibition,[3]; at 33.0 µM,28%
same,growth inhibition,[3]; at 100.0 µM,66%
same,growth inhibition,[15]; at 1.2 µM,0%
same,growth inhibition,[15]; at 3.7 µM,-2%
same,growth inhibition,[15]; at 11.0 µM,-6%
same,growth inhibition,[15]; at 33.0 µM,-9%
same,growth inhibition,[15]; at 100.0 µM,-8%
same,growth inhibition,[4]; at 1.2 µM,-2%
same,growth inhibition,[4]; at 3.7 µM,6%
same,growth inhibition,[4]; [17],9%
same,growth inhibition,[4]; at 11.0 µM,11%
same,growth inhibition,[4]; at 33.0 µM,3%
same,growth inhibition,[4]; [18],7%
same,growth inhibition,[4]; at 50.0 µM,-6.5%
same,growth inhibition,[4]; at 100.0 µM,17%
same,growth inhibition,[6]; at 1.2 µM,-4%
same,growth inhibition,[6]; at 3.7 µM,4%
same,growth inhibition,[6]; at 11.0 µM,2%
same,growth inhibition,[6]; at 33.0 µM,-7%
same,growth inhibition,[6]; at 100.0 µM,2%
same,growth inhibition,[7]; [17],23%
same,growth inhibition,[7]; [18],25%
same,growth inhibition,[7]; at 50.0 µM,7.65%
same,growth inhibition,[8]; at 1.2 µM,-2%
same,growth inhibition,[8]; at 3.7 µM,-6%
same,growth inhibition,[8]; at 11.0 µM,-10%
same,growth inhibition,[8]; at 33.0 µM,-18%
same,growth inhibition,[8]; at 100.0 µM,-18%
same,growth inhibition,[9]; [17],4%
same,growth inhibition,[9]; [18],3%
same,growth inhibition,[9]; at 50.0 µM,-9.8%
same,growth inhibition,[10]; at 1.2 µM,1%
same,growth inhibition,[10]; at 3.7 µM,3%
same,growth inhibition,[10]; [17],4%
same,growth inhibition,[10]; at 11.0 µM,3%
same,growth inhibition,[10]; at 33.0 µM,-2%
same,growth inhibition,[10]; [18],40%
same,growth inhibition,[10]; at 50.0 µM,10.2%
same,growth inhibition,[10]; at 100.0 µM,-4%
same,growth inhibition,[11]; at 1.2 µM,1%
same,growth inhibition,[11]; at 3.7 µM,-9%
same,growth inhibition,[11]; at 11.0 µM,-14%
same,growth inhibition,[11]; at 33.0 µM,-9%
same,growth inhibition,[11]; at 100.0 µM,-8%
same,growth inhibition,[12]; at 1.2 µM,1%
same,growth inhibition,[12]; at 3.7 µM,1%
same,growth inhibition,[12]; at 11.0 µM,2%
same,growth inhibition,[12]; at 33.0 µM,-6%
same,growth inhibition,[12]; at 100.0 µM,8%
same,growth inhibition,[13]; at 1.2 µM,-19%
same,growth inhibition,[13]; at 3.7 µM,-14%
same,growth inhibition,[13]; at 11.0 µM,-18%
same,growth inhibition,[13]; at 33.0 µM,0%
same,growth inhibition,[13]; at 100.0 µM,12%
same,growth inhibition,[14]; [17],18%
same,growth inhibition,[14]; [18],53%
same,growth inhibition,[14]; at 50.0 µM,2.3%
same,growth inhibition,[16]; at 1.2 µM,-5%
same,growth inhibition,[16]; at 3.7 µM,-2%
same,growth inhibition,[16]; at 11.0 µM,1%
same,growth inhibition,[16]; at 33.0 µM,-3%
same,growth inhibition,[16]; at 100.0 µM,11%
